Assay outcomes as filed in PubChem BioAssay.
The list is not random: actives were taken first. Their share in the collection is about 12%.
Sfp inh = qHTS Assay for Inhibitors of Bacillus subtilis Sfp phosphopantetheinyl transferase (PPTase); 4'-phosphopantetheinyl transferase ffp (Bacillus subtilis), Q9F4F7; Biochemical Sfp PPTase activity, qHTS; Potency, µM, for the others: largest response in the series, negative = inhibition, actives largely listed as inhibitors; 310,000 compounds, 3.5% hits; AID 1490, 2009;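 also: the enzyme is Sfp with the accession as filed and its product quenches rhodamine fluorescence; 0% = enzyme reaction without inhibitor and -100% = no enzyme wells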
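Buffer: 50 mM Hepes-Na pH 7.6, 10 mM MgCl2, 0.01% Nonidet P-40, 0.01% BSA. Enzyme 15 nM, pre-exposed to compound 15 min; substrates then added and fluorescence change tracked over 30 min.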
G9a block = qHTS Assay for Inhibitors of Histone Lysine Methyltransferase G9a; 350,000 compounds, 8.8% hits; Potency, µM (top dose mostly 102 µM), inactives show top-dose activity, negative = inhibition, most hits filed as inhibitors; AID 504332, 2011; G9a H3K9 monomethylation, AlphaScreen, 2 h; Histone-lysine N-methyltransferase EHMT2 (Homo sapiens), Q96KQ7; also: % is scaled to controls: 0 for no effect and ±100 for the full control effect; nearly all actives have a fitted effect of over 75% in size
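AlphaScreen detection with an anti-monomethyl H3K9 antibody quantified product after a 2 h room-temperature reaction containing 500 nM biotinylated H3K9 peptide, 20 µM SAM and 20 nM enzyme, which had been preincubated 15 min with compound.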
JMJD2A Tudor = qHTS Assay for Inhibitors of JMJD2A-Tudor Domain; AlphaScreen JMJD2A-Tudor / H3K4me3 peptide binding; Lysine-specific demethylase 4A (Homo sapiens), O75164; AID 504339, 2011; Potency, µM (titrated, usually from 114 µM), for the others: top-dose activity change, negative = inhibition, actives largely listed as inhibitors; 390,000 compounds, 4.4% hits; also: % is scaled to controls: 0 for no effect and ±100 for the full control effect; nearly all actives have a fitted effect of over 50% in size
Target sequence (O75164 whole entry, looked up, the tested form may be a part): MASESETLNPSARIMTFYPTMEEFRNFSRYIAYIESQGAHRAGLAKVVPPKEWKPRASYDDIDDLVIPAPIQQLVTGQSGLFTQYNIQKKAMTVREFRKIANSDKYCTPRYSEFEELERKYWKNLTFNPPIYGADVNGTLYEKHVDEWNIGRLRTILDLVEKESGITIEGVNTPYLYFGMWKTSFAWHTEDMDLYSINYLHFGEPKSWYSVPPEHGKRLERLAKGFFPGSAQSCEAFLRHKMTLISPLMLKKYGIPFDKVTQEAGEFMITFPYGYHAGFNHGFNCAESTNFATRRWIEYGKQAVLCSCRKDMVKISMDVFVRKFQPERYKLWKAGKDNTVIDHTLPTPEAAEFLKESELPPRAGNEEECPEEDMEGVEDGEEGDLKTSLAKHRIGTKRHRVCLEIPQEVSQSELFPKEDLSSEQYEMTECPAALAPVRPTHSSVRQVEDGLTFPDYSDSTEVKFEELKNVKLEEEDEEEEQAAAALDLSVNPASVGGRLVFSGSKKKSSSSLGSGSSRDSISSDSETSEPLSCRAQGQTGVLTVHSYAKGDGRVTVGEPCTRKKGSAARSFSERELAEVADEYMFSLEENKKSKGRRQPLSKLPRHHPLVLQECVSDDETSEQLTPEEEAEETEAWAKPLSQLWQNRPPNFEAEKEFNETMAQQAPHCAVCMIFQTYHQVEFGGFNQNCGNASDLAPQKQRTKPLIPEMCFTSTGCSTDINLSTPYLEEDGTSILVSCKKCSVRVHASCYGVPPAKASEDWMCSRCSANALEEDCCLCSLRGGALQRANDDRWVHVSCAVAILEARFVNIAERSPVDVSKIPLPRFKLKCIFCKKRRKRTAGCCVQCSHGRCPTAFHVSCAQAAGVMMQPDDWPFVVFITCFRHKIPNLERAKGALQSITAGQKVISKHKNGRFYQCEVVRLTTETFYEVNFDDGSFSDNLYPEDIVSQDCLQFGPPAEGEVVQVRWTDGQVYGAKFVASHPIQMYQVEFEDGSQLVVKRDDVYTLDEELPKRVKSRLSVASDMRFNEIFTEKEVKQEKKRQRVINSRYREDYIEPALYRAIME
TDP1 inh = qHTS Assay for Inhibitors of Tyrosyl-DNA Phosphodiesterase (TDP1); recombinant TDP1, AlphaScreen DNA substrate cleavage; AID 485290, 2010; Tyrosyl-DNA phosphodiesterase 1 (Homo sapiens), Q9NUW8; Potency, µM (titrated, usually from 130 µM), for inactives: at the highest dose activity change, negative = inhibition, hits mostly inhibitors; 350,000 compounds, 0.28% hits; also: % is scaled to controls: 0 for no effect and ±100 for the full control effect; nearly all actives have a fitted effect of over 40% in size
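Compounds were preincubated with Tdp1 (1 nM final) for 15 min at room temperature before substrate (15 nM final) started a 5 min reaction; beads (10 ug/ml final) were then added for 10 min before AlphaScreen detection.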
HP1b chromo inh = HTS for Inhibitors of HP1-beta Chromodomain Interactions with Methylated Histone Tails; AlphaScreen HP1-beta / biotin-H3K9me3 peptide binding; Potency, µM (series often up to 114 µM), for inactives: at the highest dose activity change, negative = inhibition, actives largely listed as inhibitors; 390,000 compounds, 0.56% hits; also: nearly all actives have a fitted effect of over 70% in size
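HP1-beta protein (50 nM final) preincubated 30 min at room temperature with biotinylated H3(1-18)K9me3 peptide (50 nM) in PBS pH 7.4, 0.01% Tween-20, then compound added for 30 min. AlphaScreen streptavidin donor/nickel chelate acceptor beads (10 ug/mL final), 30 min dark, luminescence read.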
BAZ2B inh = qHTS Assay for Inhibitors of BAZ2B | Bromodomain adjacent to zinc finger domain protein 2B (Homo sapiens), Q9UIF8 | AlphaScreen BAZ2B-H3K14Ac peptide displacement | Potency, µM (series often up to 114 µM), for inactives: top-dose activity change, negative = inhibition, usual class: inhibitors | 360,000 compounds, 4.4% hits | AID 504333, 2011; also: % is scaled to controls: 0 for no effect and ±100 for the full control effect; nearly all actives have a fitted effect of over 60% in size
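Compounds, titrated to a top concentration of 110 uM, were incubated 30 min at room temperature with preformed BAZ2B/acetyl-K14 H3 peptide complex (50 nM each). Proximity signal was measured by AlphaScreen after 20 min with beads.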
An asterisk follows results filed as active; ? = inconclusive; nt = no result shown; [ ] = another dose, or the depositor's remark. Calls follow the shape of the dose curve; as a rule, active = well fitted curve in the direction sought with a large enough effect; inconclusive = small, poorly fitted or top-dose-only effect, or another doubt; inactive = no such curve, though single readings can be large; an effect the other way counts as inactive or inconclusive. Potency is read from the fitted curve at half-maximal effect.

SMILES	Sfp inh	G9a block	JMJD2A Tudor	TDP1 inh	HP1b chromo inh	BAZ2B inh
CC(NC(=O)CN1CCN(c2ccccc2F)CC1)c1ccccc1 (stereo not given)	20%	12%	-13%	3%	34%	-14%
Cn1cccc1C1CCCN1CC(=O)Nc1c(Cl)cc(Cl)cc1Cl (stereo not given)	nt	nt	-29%	5%	-12%	nt
CCOC(=O)c1c(NC(=S)Nc2ccccc2)sc2c1CCN(CCc1ccccc1)C2	?	?	nt	6%	nt	?
CC(C)(C)[C@H](N)C(=O)N[C@H]1CCC2C3CC=C4C[C@@H](O)CC[C@]4(C)C3CC[C@@]21C (stereo not given in full)	nt	nt	-25%	3%	?	nt
CC(C)NS(=O)(=O)c1ccc(OCC(=O)Nc2cccc(F)c2)cc1	11%	41%[59 µM]	10%	0%	37%	-14%
COc1ccc(NS(=O)(=O)c2cc(C(=O)N3CCN(C/C=C/c4ccccc4)CC3)ccc2C)cc1	nt	14µM*	?	1%	-10%	50µM*
CCCCc1ccc(-c2nc(NC(=O)C3C4CCC(O4)C3C(=O)O)sc2C)cc1 (stereo not given)	1%	50µM*	nt	4%	nt	?
COc1ccc(C(=O)CN2CCN(c3ccc(Cl)cc3)CC2)cc1OC	79µM*	22µM*	-29%	nt	19%	-38%
CCOC(=O)c1ccc(NC(=S)Nc2cccc(N)n2)cc1	8.9µM*	-30%	-12%	6%	-5%	-31%
Cc1coc2c(C)c3oc(=O)c(CCC(=O)N[C@@H](C)C(=O)N[C@@H](Cc4ccccc4)C(=O)O)c(C)c3cc12	-6%	nt	89µM*	nt	-22%	?
COc1ccc(NC(=O)CN2CCN(c3ccccc3F)CC2)cc1	6%	?	-1%	2%	26%	-24%
COC(=O)c1ccccc1NC(=O)Cn1c(=O)n(CCCCC(=O)NCc2ccc3c(c2)OCO3)c(=O)c2ccccc21	nt	-26%[59 µM]	-6%	4%	11%	-1%
CSc1nnc(-c2cccn(Cc3ccccc3)c2=O)o1	1%	-34%	-16%[57.1 µM]	6%	23%	-16%
CNCCCOc1cccc(Oc2ccccc2)c1	-14%	nt	1.6µM*	-9%	8%	50µM*
CN(C)c1cc2c(c(N(C)C)c1)C(=O)c1ccccc1C2=O	?	10µM*	?	-9%	?	8.9µM*
C=CCn1c(-c2cccn(Cc3ccccc3)c2=O)n[nH]c1=S	-6%	40µM*	28µM*	-2%	46%	-6%
CN(CC(=O)Nc1cccc(Cl)c1)S(=O)(=O)c1ccc2c(c1)n(C)c(=O)c(=O)n2C	2%	nt	?	3%	-11%	-5%
O=C1C(=C2CCCCC2)SC(=S)N1Cc1ccco1	40µM*	35µM*	56µM*	0%	-23%	?
O=c1nc2n(c3sc4c(c13)CCCC4)C(CBr)CS2 (stereo not given)	-10%	50µM*	-14%	-2%	23%	-2%
C[C@H]([C@H](C)N1CC(=O)NC(=O)C1)N1CC(=O)NC(=O)C1	?	2.2µM*	nt	21%	nt	nt
CSCC[C@H](NC(=O)[C@H](CC(C)C)NC(=O)CNC(=O)[C@H](Cc1ccccc1)NC(=O)[C@H](Cc1ccccc1)NC(=O)[C@H](CCC(N)=O)NC(=O)[C@H](CCC(N)=O)NC(=O)[C@@H]1CCCN1C(=O)[C@H](CCCCN)NC(=O)[C@@H]1CCCN1C(=O)[C@H](CCCN=C(N)N)NC(=O)CCCCC1SCC2NC(=O)NC21)C(N)=O (stereo not given in full)	2%	nt	nt	28%	nt	nt
COc1ccc(-c2nc(N3CCCCCC3)sc2C(=O)c2ccccc2)cc1	-5%	24%[59 µM]	15%	-6%	28%	4%
CCc1ccc(NC(=O)CS(=O)CC(=O)Nc2ccc(-n3cnnn3)c(C)c2)cc1 (stereo not given)	-6%	?	?	56µM*	-23%	?
Cc1[nH]n(C(N)=S)c(=O)c1N=Nc1ccc(S(=O)(=O)N2CCCCCC2)cc1	6%	-21%[59 µM]	?	12%	?	?
C=C1c2cccc(O)c2C(O)=C2C(=O)[C@]3(O)C(O)=C(C(N)=O)C(=O)C(N(C)C)C3C(O)C12 (stereo not given in full)	-45%	?	nt	nt	nt	nt
SMILES	Sfp inh	G9a block	JMJD2A Tudor	TDP1 inh	HP1b chromo inh	BAZ2B inh
COc1ccccc1NC(=O)NCC1(N(C)C)CCCCC1	15%	9%	-21%	nt	13%	-1%
Nc1ccc(S(=O)(=O)N2CCN(S(=O)(=O)c3c(F)cccc3F)CC2)cc1	nt	nt	89µM*	1%	nt	nt
CCOc1ccccc1OC(C)C(=O)Nc1ccc(S(=O)(=O)N2CCCC2)cc1 (stereo not given)	6%	29%	-2%	2%	18%	-4%
O=C(O)C(=O)Cc1c[nH]c2ccccc12	?	25µM*	45µM*	3%	?	?
N#CCC(=O)Nc1ccc(C(=O)NNC(=S)NC2CCCCC2)cc1	nt	nt	-9%	0%	1%	nt
O=C(Nc1ccc(NC(=O)c2cc3ccccc3o2)cc1)c1ccco1	11%	1%	8%	nt	16%	-1%
COc1cc(/C=N/NC(=O)C(Cc2c[nH]c3ccccc23)NC(=O)OCc2ccccc2)cc([N+](=O)[O-])c1O (stereo not given)	-12%	8.9µM*	40µM*	4%	?	45µM*
CCOCc1cc(CN2CCN(c3cccc(Cl)c3)CC2)c(O)c2ncccc12	nt	-16%[59 µM]	40µM*	13%	23%	13µM*
COc1ccc(OC)c(NC(=O)c2c(NCc3ccc(N(C)C)cc3)sc3c2CCCC3)c1	nt	13µM*	11µM*	11%	-25%	11µM*
Cn1cc(-c2nc3cnc(N4CCNCC4)nc3n(-c3ccccc3)c2=O)c2ccccc21	-22%	8%[0.501 µM]	nt	nt	nt	nt
O=C(Nc1ccccc1)c1nccn1Cc1ccc(F)cc1	6%	29%	9%	-1%	32%	-3%
O=C(c1ccc(Br)o1)N1N=C(c2ccc(Cl)cc2)CC1c1ccco1 (stereo not given)	40µM*	50µM*	?	2%	?	?
COC(=O)c1c(NC(=O)COc2cc(C)c(Cl)c(C)c2)sc2c1CCCC2	nt	7.1µM*	-15%	-3%[12.3 µM]	?	24%
COc1ccccc1CNc1ncnc2c1c(-c1ccccc1)cn2-c1cccc(C)c1	nt	-9%[59 µM]	-17%	0%	24%	?
c1ccc(-c2nnc(SCc3nc4ccccc4[nH]3)n2Cc2ccco2)cc1	-2%	nt	32µM*	8%	2%	-7%
COc1cc(NC(=O)CN(c2cc(C)cc(C)c2)S(=O)(=O)c2c(C)[nH]c(=O)[nH]c2=O)cc(OC)c1	4%	8%	-9%	2%	56%	?
